Shown are actives, neighbours in structure and some others; about 1.8% of the full set was active somewhere.
DSG3 Ab inh: blocks pemphigus antibody binding to human desmoglein-3. DSG3-coupled beads, scFv-anti-DSG3-GFP binding, flow cytometry; stronger effect = lower value. hit rate 0.48% among 310,000. P32926. binding (percent of control), % at 10 µM;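 active = binding more than 3 SD below its plate's average and above zero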
Target sequence (P32926 whole entry, looked up): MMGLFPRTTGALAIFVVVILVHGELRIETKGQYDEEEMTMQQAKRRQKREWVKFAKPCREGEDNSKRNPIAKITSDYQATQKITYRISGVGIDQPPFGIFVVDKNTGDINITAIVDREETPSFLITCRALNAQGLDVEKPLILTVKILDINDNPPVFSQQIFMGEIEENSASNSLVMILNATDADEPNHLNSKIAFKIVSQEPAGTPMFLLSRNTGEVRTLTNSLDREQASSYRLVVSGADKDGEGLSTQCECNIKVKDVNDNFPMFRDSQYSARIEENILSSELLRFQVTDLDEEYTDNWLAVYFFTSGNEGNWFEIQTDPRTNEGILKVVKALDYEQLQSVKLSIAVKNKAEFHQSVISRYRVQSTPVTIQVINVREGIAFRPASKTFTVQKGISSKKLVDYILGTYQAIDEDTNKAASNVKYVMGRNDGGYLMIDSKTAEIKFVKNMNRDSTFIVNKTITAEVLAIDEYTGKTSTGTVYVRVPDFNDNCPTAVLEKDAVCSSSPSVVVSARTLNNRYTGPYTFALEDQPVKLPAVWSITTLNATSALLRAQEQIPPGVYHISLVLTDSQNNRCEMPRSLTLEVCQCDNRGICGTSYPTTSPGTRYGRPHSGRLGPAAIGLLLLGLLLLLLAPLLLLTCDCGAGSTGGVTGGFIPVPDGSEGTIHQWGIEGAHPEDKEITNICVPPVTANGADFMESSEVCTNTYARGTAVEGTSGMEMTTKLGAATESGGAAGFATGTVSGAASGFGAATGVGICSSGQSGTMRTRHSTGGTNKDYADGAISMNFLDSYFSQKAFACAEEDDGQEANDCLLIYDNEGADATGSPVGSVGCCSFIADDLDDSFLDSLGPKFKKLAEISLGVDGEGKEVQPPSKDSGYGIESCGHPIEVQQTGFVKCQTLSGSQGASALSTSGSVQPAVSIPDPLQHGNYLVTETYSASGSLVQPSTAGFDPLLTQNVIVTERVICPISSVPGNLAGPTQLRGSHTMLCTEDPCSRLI
VLA-4 inh: inhibition in a human VLA-4 binding assay | P13612 | VLA-4 expressing cells, ligand binding flow cytometry | inhibition, % (about 7 µM as worked out from the volumes in the protocol) | hit rate 0.2% among 330,000
LANA-H2A inh: blocks KSHV LANA binding to histone H2A/H2B. Q9QR71. cell-free LANA-H2A/H2B peptide, fluorescence polarization. inhibition, % (no concentration beside the values). hit rate 0.6% among 320,000. AID 2629; in the data active = inhibition mostly above about 10%, no sharp cut-off; inactive = mostly below about 6.7%
GRK2 inh: human GRK2 inhibition via aptamer displacement. AID 488847. bead flow cytometry, FAM-aptamer displacement from GRK2. inhibition of aptamer binding, % at 10 µM. hit rate 0.59% among 330,000. P25098;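 active = inhibition of aptamer binding above 40%, roughly 3 SD of noise, on plates passing a quality check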;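 also: median bead fluorescence of bound FAM aptamer so fluorescent compounds give negative values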
PKD1 inh: blocks activity of human protein kinase D1 | inhibition, % (test concentration not listed) | Q15139 | PKD1 kinase fluorescence polarization assay | hit rate 0.056% among 200,000
HDAC3 inh: blocks human histone deacetylase 3; O15379; recombinant HDAC3, fluorogenic peptide/trypsin coupled, fluorescence; inhibition, % at 8.3 µM; hit rate 0.15% among 320,000; in the data active = inhibition above about 26%, passing the limit was not always enough
Starred values were filed as active, the others as inactive; i = inactive; nt = no result given. Rule as the data show it, unless noted: active = inhibition above about 50%; inactive = the rest.

SMILES	DSG3 Ab inh	VLA-4 inh	LANA-H2A inh	GRK2 inh	PKD1 inh	HDAC3 inh
O=C(CCC(=O)Nc1ccccc1Cl)NN=C1CCCC1	116.5	-3.0	-2.6	0.0	nt	6.8
CCOC(=O)N1CCC(NC(=O)CSCc2nc(-c3ccccc3Cl)oc2C)CC1	102.9	12.6	5.4	3.0	nt	3.7
Nc1ccccc1NC(=O)NC(=O)c1ccccc1	98.3	-15.7	-1.0	0.0	nt	41.2*
O=C(O)CC1(CC(=O)N2CCC(C(=O)O)CC2)CCCC1	99.1	0.5	-0.7	0.0	nt	3.6
CCOc1ccc(COC(=O)C2CC(=O)N(CCc3ccccc3)C2)cc1OC (centres undefined)	nt	1.4	0.0	0.0	nt	1.5
Cc1ccc(Oc2ccc(Cl)cc2NC(=O)c2cnccn2)cc1	79.2*	-13.5	3.1	0.0	3.5	1.0
O=C(NNS(=O)(=O)c1ccc([N+](=O)[O-])cc1)c1ccccc1	93.1	nt	nt	nt	nt	nt
O=C(CCNC(=O)c1ccc([N+](=O)[O-])cc1)Nc1ccccc1N1CCCCC1	112.6	5.2	4.1	0.0	nt	4.9
COc1cc(/C=N/N=C/c2c[nH]c(=O)c(C#N)c2Nc2ccccc2)ccc1O	nt	-0.4	2.0	0.0	nt	-6.6
CCCCCC(=O)N1C[C@@H](O)[C@H](n2cc(-c3ccc(F)cc3)nn2)C[C@@H]1c1ccc(OC)cc1	78.6*	nt	nt	nt	nt	nt
COc1cc(NC(=O)C2CC(c3ccc(Cl)cc3)=NO2)cc(OC)c1OC (centres undefined)	63.0*	-12.6	-0.2	4.0	nt	-2.4
CSc1ccccc1NC(=O)COC(=O)/C=C/c1ccco1	131.2	-0.8	7.8	41.0*	nt	0.5
COC(=O)c1ccc(C23CC4(C2)[C@H](CN(CC2CCCCC2)[C@@H]4c2ccccc2)C3c2ccc(Cl)nc2)cc1 (some centres undefined)	97.4	-0.1	-2.0	2.0	nt	-1.1
Cc1cccc(-n2nc3c(c2NC(=O)c2ccco2)CSC3)c1C	86.5*	-6.4	1.3	2.0	0.8	3.2
COc1ccc(NC(=O)CC(C)CC(=O)NCc2ccc(F)cc2)c(OC)c1 (centres undefined)	105.0	-2.9	0.6	6.0	nt	-4.7
O=C1CNC(c2ccccc2)C(c2ccccc2)N1 (centres undefined)	98.0	nt	nt	nt	nt	nt
CCOC(=O)C(=O)Nc1ccc(S(=O)(=O)Nc2nccs2)cc1	100.3	14.0	7.4	2.0	nt	10.9
Cc1cccc(-n2ncc3c(NCc4cccnc4)ncnc32)c1	96.6	38.4	-4.7	1.0	nt	-13.2
CCC(=O)Oc1ccc(C(=O)Nc2cccc(C(=O)NC(C)(C)C)c2)cc1	86.7*	15.6	-2.5	1.0	-15.1	8.5
CCCOc1c(Br)cc(C(=O)OCC(=O)NC2CC2)cc1OC	102.3	-3.7	0.1	0.0	nt	-1.7
O=C(Cc1ccccc1)c1ccc(O)cc1	95.7	nt	nt	nt	nt	nt
Cc1oc(S(=O)(=O)N2CCCCC2)cc1NC(=O)Nc1ccc(F)cc1	91.2*	8.4	-1.7	1.0	nt	nt
Cc1ccc(C)c(N(CC(=O)N/N=C/c2ccc(-c3ccc([N+](=O)[O-])cc3)o2)S(=O)(=O)c2ccccc2)c1	85.3*	-17.9	-1.1	5.0	2.2	-2.1
CC(=O)n1nc(-c2ccc(C)cc2)nc1NCc1ccc(F)cc1	106.1	nt	nt	nt	-3.2	nt
O=C(/C=C/c1ccco1)NC(=S)NNC(=O)c1ccco1	60.1*	1.7	0.2	0.0	6.9	11.2
SMILES	DSG3 Ab inh	VLA-4 inh	LANA-H2A inh	GRK2 inh	PKD1 inh	HDAC3 inh
Cc1ccc(NC(=O)Nc2ccno2)cc1	108.1	5.2	-4.1	4.0	nt	8.1
O=C(NCc1ccc(Cl)cc1)c1ccncc1	83.3*	-3.4	4.2	0.0	nt	-2.9
Clc1ccc(OCCN2CCOCC2)cc1Cl	119.1	-6.1	17.0*	0.0	-1.3	3.1
O=C(Nc1c(O)c2ccccc2[nH]c1=O)c1ccco1	113.2	10.1	-1.6	5.0	nt	0.6
CN(CC(=O)Nc1cccc(F)c1)C(=O)c1cc(-c2ccco2)nc2ccccc12	77.8	7.8	2.8	16.0	nt	-10.3
Cc1cc(C)nc(N2CCC(C(=O)NC3CCCc4ccccc43)CC2)n1 (centres undefined)	103.2	5.4	12.0	5.0	2.6	-0.1
COc1ccc(NC(=O)c2cccc(NC3=NC4CS(=O)(=O)CC4S3)c2)cc1Cl (centres undefined)	98.2	-10.6	-1.6	0.0	nt	nt
O=C(CCN1C(=O)c2ccccc2C1=O)C1=NN[C@@H]2C(=O)N(c3ccc4c(c3)OCCO4)C(=O)[C@H]12	98.7	5.4	-0.3	2.0	nt	1.1
CC(=O)c1ccc(Nc2ccc(-c3ccccc3C)nn2)cc1	164.4	9.8	-0.2	0.0	6.2	-1.7
Cc1cc(S(=O)(=O)N2CCCCC2)c(C)s1	nt	-4.5	-3.8	0.0	nt	-1.3
O=C(NC1CCS(=O)(=O)C1)c1cc(-c2ccccc2)nc2ccccc12 (centres undefined)	99.8	6.2	3.9	0.0	1.8	-0.8
O=c1ccc2c(-c3ccccc3)c3ccc(O)cc3oc-2c1	169.9	i	61.2*	10.0	nt	0.3
Cc1ccc(C(=O)n2nc(-c3ccco3)nc2N)cc1	102.7	-11.3	-3.7	0.0	-17.4	39.8*
Nc1cccc(N2C(=O)c3cccc4c(N)ccc(c34)C2=O)c1	99.7	-256.1	25.7*	1.0	nt	nt
COCCNC(=S)NNC(=O)c1ccco1	98.5	0.9	61.0*	0.0	0.5	1.2
COC(=O)[C@@]1(Cc2ccc(F)cc2)[C@H]2c3cc(C(=O)N(C)C)n(CCc4ccccn4)c3C[C@H]2CN1C(=O)c1ccccc1	nt	-0.7	-1.1	1.0	-5.6	0.9
Cc1ccc(C)c(NC(=O)CSc2cccc3cccnc23)c1	94.6	3.8	16.6*	6.0	nt	-6.3
CCOc1ccc(S(=O)(=O)N(CC(=O)N/N=C/c2ccc(-c3ccc([N+](=O)[O-])cc3)o2)c2ccccc2)cc1	103.0	-21.2	-4.0	17.0	-1.5	-2.3
O=C(O)c1ccc2c3c(cccc13)C(=O)N(c1ccccc1)C2=O	16.2*	-1.8	3.2	40.0	-6.2	6.8
COC(=O)C1=C(C)N(CCCC(=O)O)C(=O)NC1c1ccccc1OS(=O)(=O)c1ccc([N+](=O)[O-])cc1 (centres undefined)	98.4	nt	6.5	nt	nt	-1.2
CS(=O)c1ccccc1O (centres undefined)	83.0	-0.7	38.7*	2.0	0.2	5.2
OCC[C@H]1C[C@@H](O)[C@H](O)[C@@]2(CCc3ccccc3O2)O1	100.8	4.5	-4.2	0.0	nt	2.4
O=c1[nH]c2ccc(S(=O)(=O)N3CCCCC3)cc2[nH]1	99.7	-3.8	0.9	3.0	0.0	2.7
Cc1ccc(NC(=O)c2ccc(S(=O)(=O)NCc3ccco3)cc2)cc1	-4.6*	10.1	-4.9	2.0	nt	0.4
Cc1cc(CNC(=O)[C@H]2C[C@@H]2[C@H](NP(=O)(c2ccccc2)c2ccccc2)c2ccccc2)nn1C	nt	-6.9	24.2*	0.0	-4.3	-2.6
CC(C)CN(C)Cc1c(C(=O)N2CCc3ccccc3C2)nc2ccc(Cl)cn12	103.5	7.4	16.6*	2.0	-2.0	7.9
OC(CN1CCCCC1)c1ccc2c3c(cccc13)CC2 (centres undefined)	109.2	nt	nt	nt	nt	nt
O=C(O)CCCNc1cc(N2CCC3(CC2)OCCO3)c2noc3c2c1C(=O)c1ccccc1-3	nt	-173.2	37.6*	19.0	5.9	11.5

Source: PubChem BioAssay
